In PubChem BioAssay (NCI):
This is part of a sample that, as a whole, favours compounds with a hit. Of some 83,000 tested, about 20% had one in any assay.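 96-well plates, one dose, 48 hours. Percent growth reported; active if below 10.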 Activity calls are given as the source filed them.

What was measured:
Assay in all cases: NCI-60 one-dose screen, 48 h (100 = growth as untreated, 0 = no growth, -100 = all killed)
Conditions in all cases: 10 µM
[1] = tested on: SN12C renal
[2] = tested on: UO-31 renal
[3] = tested on: TK-10 renal
[4] = tested on: ACHN renal
[5] = tested on: CAKI-1 renal
[6] = tested on: A498 renal
[7] = tested on: MOLT-4 leukemia
[8] = tested on: SR leukemia
[9] = tested on: RPMI-8226 leukemia
[10] = tested on: OVCAR-8 ovarian
[11] = tested on: OVCAR-5 ovarian
[12] = tested on: OVCAR-4 ovarian
[13] = tested on: SK-OV-3 ovarian
[14] = tested on: IGROV1 ovarian
[15] = tested on: OVCAR-3 ovarian
[16] = tested on: HS 578T breast
[17] = tested on: NCI/ADR-RES ovarian
[18] = tested on: T-47D breast
[19] = tested on: CCRF-CEM leukemia

Measured: growth

CC/C(C)=C(\C)C(=O)O
inactive: [1] 111% | [2] 78.4% | [3] 105% | [4] 116% | [5] 95.5% | [6] 110% | [7] 101% | [8] 107% | [9] 107% | [10] 103% | [11] 112% | [12] 118% | [13] 91.9% | [14] 104% | [15] 105% | [16] 100% | [17] 108% | [18] 100%

COc1ccc(-c2nc3sc(C4CC4)nn3c2/C=C2/C(=O)Nc3ccc(OC)cc32)cc1
inactive: [1] 91.9% | [2] 75.6% | [3] 95.8% | [4] 78% | [5] 78.8% | [6] 49.4% | [19] 75.8% | [8] 26.5% | [9] 58% | [10] 76.7% | [11] 89.5% | [12] 44.6% | [13] 50.9% | [14] 81.5% | [15] 79.7% | [16] 25.3% | [17] 77.2% | [18] 68.7%

COC(=O)C(C(C[N+](=O)[O-])c1ccccc1)=P(c1ccccc1)(c1ccccc1)c1ccccc1 (configuration not stated)
inactive: [1] 100% | [2] 73.1% | [3] 97.2% | [4] 93.9% | [5] 84.3% | [6] 59.8% | [19] 77.1% | [7] 90.3% | [10] 93.4% | [11] 96.5% | [12] 98.3% | [13] 95.7% | [15] 89.5% | [16] 110% | [17] 103% | [18] 83.9%
active: [9] -28.2%

c1ccc(CSc2nnc3c4c5c(sc4nc(-c4cccnc4)n23)CCCCCC5)cc1
inactive: [1] 56.5% | [2] 94.8% | [3] 72.2% | [4] 73.7% | [5] 71.6% | [6] 58.5% | [19] 25.2% | [8] 46.5% | [9] 20.1% | [10] 20.3% | [12] 27.3% | [13] 71.2% | [14] 77% | [15] 36.4% | [16] 86.2% | [17] 100% | [18] 14%

COc1cc2nc(Nc3cccc(C(=O)O)c3)nc(N)c2cc1OC
inactive: [1] 95.4% | [2] 78.3% | [3] 108% | [4] 93.9% | [5] 93.7% | [6] 117% | [7] 12.8% | [8] 105% | [9] 307% | [10] 105% | [12] 103% | [13] 107% | [14] 16.4% | [15] 101% | [16] 93.4% | [17] 133% | [18] 105%

CN(C)CCS(=O)(=O)CCN(C)C
inactive: [1] 97.2% | [2] 113% | [3] 103% | [4] 107% | [5] 112% | [6] 96% | [19] 102% | [7] 104% | [9] 108% | [10] 99.5% | [11] 105% | [12] 120% | [13] 98.8% | [14] 119% | [15] 110% | [16] 98.9% | [17] 105% | [18] 111%

CC(C)(C)c1cc(Br)cc(C(C)(C)C)c1O
inactive: [1] 96.5% | [2] 86.6% | [3] 113% | [4] 106% | [5] 89.5% | [6] 120% | [7] 96% | [8] 92.3% | [9] 93.9% | [10] 103% | [11] 111% | [12] 112% | [13] 101% | [14] 115% | [15] 108% | [16] 120% | [17] 107% | [18] 99.8%

CCOC(=O)CCC(NC(=O)c1ccc(N)cc1)C(=O)OCC (configuration not stated)
inactive: [1] 103% | [2] 76.9% | [3] 102% | [4] 95.3% | [5] 123% | [6] 112% | [7] 114% | [8] 121% | [10] 105% | [11] 89.6% | [12] 95.7% | [13] 109% | [14] 105% | [15] 106% | [16] 113% | [17] 102% | [18] 101%

Cc1cc(Cc2cc(C)c(O)c(C)c2)cc(C)c1O
inactive: [1] 65.3% | [2] 61.2% | [3] 77.5% | [4] 72.1% | [5] 42.8% | [6] 97.5% | [7] 22.8% | [8] 25.1% | [9] 58.2% | [10] 61.9% | [11] 106% | [12] 77.1% | [13] 53% | [15] 28.2% | [16] 33.8% | [17] 19.4% | [18] 52.8%

CN(C)c1ccc(N=C2C=CC(=O)c3ccccc32)cc1
inactive: [1] 55.4% | [2] 48.8% | [3] 111% | [4] 79.5% | [5] 80.9% | [6] 91.3% | [19] 70.5% | [7] 77.6% | [9] 65.4% | [10] 76.3% | [11] 88% | [12] 71.5% | [13] 95.4% | [15] 23.8% | [16] 95.6% | [17] 85.5% | [18] 81.3%

O=C1CC[C@@H]2CCCC[C@@H]2C1
inactive: [1] 95.9% | [2] 75.2% | [3] 114% | [4] 100% | [5] 102% | [6] 108% | [7] 96.5% | [8] 94.7% | [10] 109% | [11] 101% | [13] 99.4% | [14] 105% | [15] 132% | [16] 110% | [17] 110% | [18] 93.5%

N#Cc1ncc(-c2ccc(C(F)(F)F)cc2)c(NCc2cc(C(F)(F)F)cc(C(F)(F)F)c2)n1
active: [4] 0.868% | [9] -19.6% | [18] 9.88%
inactive: [1] 21.8% | [2] 26.1% | [3] 47.4% | [5] 17.9% | [6] 15.3% | [19] 10.5% | [7] 21.9% | [10] 30.6% | [11] 57.3% | [12] 21% | [14] 40.6% | [15] 11.4% | [16] 36% | [17] 25.5%

CCOC(=O)N1C/C(=C/c2ccc(Cl)cc2)C(=O)/C(=C/c2ccc(Cl)cc2)C1
active: [9] -11.6%
inactive: [1] 72.2% | [2] 45.2% | [3] 99.5% | [4] 74.7% | [5] 65.5% | [6] 79.7% | [19] 26% | [7] 21.5% | [10] 27.8% | [12] 60.5% | [13] 83.7% | [14] 44% | [15] 27.4% | [16] 63.9% | [17] 71% | [18] 69.8%

CSC1=NCCCC1
inactive: [1] 110% | [2] 86.8% | [3] 125% | [4] 102% | [5] 115% | [6] 106% | [19] 103% | [7] 108% | [9] 106% | [10] 106% | [12] 105% | [14] 108% | [15] 110% | [16] 116% | [17] 118% | [18] 107%

O=C1/C(=C/c2ccc([N+](=O)[O-])o2)Oc2ccccc21
active: [1] -2.18% | [2] -61.5% | [3] -55.8% | [4] -9.64% | [5] -4.42% | [19] -1.87% | [8] 9.39% | [9] -0.688% | [10] 2.87% | [11] 8.57% | [12] -68.6% | [14] -22.7% | [15] -69.7% | [18] 8.17%
inactive: [6] 70.3% | [13] 84% | [16] 57.3% | [17] 14.8%

O=C(O)c1ccc(P(=O)(O)O)c([N+](=O)[O-])c1
inactive: [1] 101% | [2] 86% | [3] 108% | [4] 103% | [5] 94.7% | [6] 93.9% | [7] 111% | [8] 87.7% | [9] 102% | [10] 98% | [11] 107% | [12] 104% | [13] 107% | [14] 119% | [15] 111% | [16] 104% | [17] 108% | [18] 104%

CCOC(=O)N1C/C(=C/c2ccc(F)cc2)C(=O)/C(=C/c2ccc(F)cc2)C1
active: [1] -43.8% | [2] -55.6% | [3] 2.65% | [4] -28% | [5] -16% | [19] -1.18% | [7] 2.2% | [8] -19.9% | [9] -29% | [10] 9.76% | [12] 9.8% | [14] -34.1% | [15] -29.2% | [16] -10.5% | [17] 9.49%
inactive: [11] 24.2% | [13] 12.7% | [18] 30.5%

COc1ccccc1CNCCCN1C(=O)c2ccc3c4c(ccc(c24)C1=O)C(=O)N(CCCN)C3=O
inactive: [5] 31.3% | [13] 27.3% | [17] 59.4%
active: [1] -89% | [2] -20.8% | [3] -3.35% | [4] 2.62% | [6] -0.046% | [19] -10.4% | [8] 5.24% | [9] -13.6% | [10] -24.2% | [11] -29.7% | [12] -67.1% | [14] -52.7% | [15] -27.8% | [16] -13% | [18] -42.6%
